High-throughput results from PubChem.
rTrxR1 inhibitor: qHTS Assay for Inhibitors of Mammalian Selenoprotein Thioredoxin Reductase 1 (TrxR1): qHTS. Thioredoxin reductase 1, cytoplasmic (Rattus norvegicus), O89049. recombinant rTrxR1, NADPH fluorescence consumption, selenite substrate. Potency, µM (series often up to 114 µM), actives largely listed as inhibitors. 1% of 390,000 active; further: nearly all actives have a fitted effect of over 65% in size
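Rat TrxR1 (90 nM in the dispensed reagent) was pre-reduced with 400 uM NADPH for 5 min at room temperature, then incubated with compound for 15 min. After 400 uM selenite was added, NADPH fluorescence (Ex 340/Em 450 nm) was followed for 8 min.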
IDH1 R132H inh: qHTS for Inhibitors of mutant isocitrate dehydrogenase 1 (IDH1): qHTS. IDH1-R132H enzyme, NADPH consumption, diaphorase/resazurin fluorescence. Potency, µM (top dose mostly 76.6 µM), hits mostly inhibitors. 0.093% of 390,000 active. AID 602179, 2012; further: nearly all actives have a fitted effect of over 65% in size
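IDH1-R132H (0.5 ug/mL dispensed) in pH 7.5 Tris buffer was preincubated 30 min with compound, then given a substrate mix of 0.016 mM NADPH and 2 mM alpha-KG for 80 min at room temperature; remaining NADPH was read by diaphorase/resazurin fluorescence.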
VDR inhibitor: Inhibitors of the vitamin D receptor (VDR): qHTS | Vitamin D3 receptor (Homo sapiens), P11473 | VDR-SRC2-3 peptide fluorescence polarization, 2 h | Potency, µM, usual class: inhibitors | 0.93% of 400,000 active | AID 504847, 2011
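FP read-out; VDR + SRC2-3 coactivator peptide; 23 nl compound by pintool; 2 h RT incubation; reagents held at 4 deg C, protected from light.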
Sfp inh: qHTS Assay for Inhibitors of Bacillus subtilis Sfp phosphopantetheinyl transferase (PPTase); Potency, µM, hits mostly inhibitors; 4'-phosphopantetheinyl transferase ffp (Bacillus subtilis), Q9F4F7; Biochemical Sfp PPTase activity, qHTS; AID 1490, 2009; 3.5% of 310,000 active;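 further: the enzyme is Sfp with the accession as filed and its product quenches rhodamine fluorescence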
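Sfp 15 nM + cpd, 15 min RT; start w/ rhodamine-CoA 5 uM, BHQ-2-YbbR 12.5 uM (final); 50 mM Hepes pH 7.6, 10 mM MgCl2, 0.01% NP-40, 0.01% BSA; read 525/598 nm at 0 and 30 min.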
TrxR1 substrate: qHTS Assay for Substrates of Mammalian Selenoprotein Thioredoxin Reductase 1 (TrxR1): qHTS. Thioredoxin reductase 1, cytoplasmic (Rattus norvegicus), O89049. purified TrxR1 substrate turnover, NADPH consumption readout. Potency, µM (top dose mostly 114 µM). 0.01% of 390,000 active; further: nearly all actives have a fitted effect of over 50% in size
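Rat TrxR1, dispensed at 90 nM, was prereduced with 400 uM NADPH (final) for 5 min at ~22 deg C, then incubated with compound 15 min before 400 uM selenite. A first-read NADPH fluorescence drop versus no-compound background flagged substrates.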
PLK1 PBD block: qHTS for Inhibitors of PLK1-PDB (polo-like kinase 1 - polo-box domain): Primary Screen | Serine/threonine-protein kinase PLK1 (Homo sapiens), P53350 | Plk1 PBD binding of FITC phosphopeptide, fluorescence polarization | 2.8% of 360,000 active | AID 720504, 2013 | Potency, µM, actives largely listed as inhibitors; further: series mostly up to about 57 µM; nearly all actives have a fitted effect of over 65% in size
Target sequence (P53350 whole entry, looked up, the tested form may be a part): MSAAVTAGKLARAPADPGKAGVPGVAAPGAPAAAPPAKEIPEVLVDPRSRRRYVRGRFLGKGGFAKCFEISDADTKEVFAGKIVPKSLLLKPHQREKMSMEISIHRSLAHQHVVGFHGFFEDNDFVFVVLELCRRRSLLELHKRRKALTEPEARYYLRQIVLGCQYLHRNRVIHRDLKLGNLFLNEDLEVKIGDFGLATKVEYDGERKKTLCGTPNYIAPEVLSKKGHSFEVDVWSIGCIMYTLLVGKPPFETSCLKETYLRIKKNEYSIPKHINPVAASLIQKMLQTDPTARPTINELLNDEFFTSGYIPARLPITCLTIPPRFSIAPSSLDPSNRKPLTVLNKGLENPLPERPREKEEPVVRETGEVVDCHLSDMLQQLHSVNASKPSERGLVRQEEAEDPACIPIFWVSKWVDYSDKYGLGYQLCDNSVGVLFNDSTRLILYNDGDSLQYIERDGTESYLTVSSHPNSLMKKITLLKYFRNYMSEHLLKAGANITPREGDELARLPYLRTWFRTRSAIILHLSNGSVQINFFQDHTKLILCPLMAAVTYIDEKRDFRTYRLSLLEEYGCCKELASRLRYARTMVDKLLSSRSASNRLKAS
Numbers stand for hits; 0 = inactive; ? = inconclusive; - = no result given; ! = repeats disagree; [ ] = remark or other dose. In the library only some 5.2% were active in any assay of this set; here they are far more common. The call rests on the fitted dose curve; in most records, active means well fitted curve in the direction sought with a large enough effect; inconclusive means small, poorly fitted or top-dose-only effect, or another doubt; inactive means no such curve, though single readings can be large; an effect the other way counts as inactive or inconclusive.

SMILES	rTrxR1 inhibitor	IDH1 R132H inh	VDR inhibitor	Sfp inh	TrxR1 substrate	PLK1 PBD block
CCOC(=O)c1c(C)[nH]c(C(=O)/C(C#N)=C/c2ccc(OC)c(OC)c2)c1C	0	0	0	0	0	17µM
Oc1ccc(C(=S)N2CCCC2)cc1	0	0	?	20µM	0	24µM
COc1ccc(/C=C/C=C2\N=C(SC)SC2=O)cc1	0	0	0	45µM	0	0
CCOC(=O)c1sc(NC(=O)c2nc3ncccn3n2)c(C(=O)OC(C)C)c1C	0	0	0	-	0	-
Cc1ccc(/C=C2/NC(=O)N(c3ccccc3)C2=O)o1	50.1µM	0	?	25.1µM	0	0
Nc1ccc(N2CCOCC2)c2nonc12	0	0	89µM	?	0	0
C=CCNC(=S)NCc1ccc(CNC(=S)NCC=C)cc1	0	0	0	0	0	0
c1ccc(CCn2nnc3ccccc32)cc1	0	0	0	0	0	21.2µM
CCOc1ccc(C(=O)NC2CCN(C(=S)NCc3ccco3)CC2)cc1	0	0	0	7.1µM	0	0
CCCCCCCCCCCCCC[n+]1ccc(C)cc1	-	-	?	56µM	-	-
COc1ccc(-c2cc(-c3ccccc3O)[nH]n2)cc1OC	0	0	0	0	0	0
O=C(C=Cc1ccc(Cl)s1)c1ccc(Cl)s1	?	0	?	-	0	0
N=c1c(S(=O)(=O)c2ccc(Cl)cc2)cc2c(=O)n3ccccc3nc2n1CCc1ccccc1	-	-	-	25µM	-	-
COc1cc(CN2CCN(C(=O)c3cccc4ccccc34)CC2)cc(OC)c1O	50µM	0	0	0	0	0
CC(C)c1ccc(NC(=S)NC2CCCCCC2)cc1	0	0	0	0	0	0
COc1ccc2[nH]c3c(c(=O)c2c1)CCCC3	-	-	-	-	-	0
Cc1ccc(C)n1-c1nnc(N2CCCC(C(=O)Nc3ccccc3Br)C2)s1 (stereo not drawn)	?	-	0	-	0	-
Cc1ccc(N2C(=O)c3[nH]nc(-c4ccc(Cl)cc4)c3C2c2ccc(F)cc2)cc1 (stereo not drawn)	0	0	?	-	0	-
O=C(NC(=S)Nc1cccnc1)c1cccs1	0	0	?	56.2µM	0	0
CCCCCc1c(O)nc(SCC(=O)NCC2CCCO2)[nH]c1=O (stereo not drawn)	0	0	0	0	0	27µM
CC(=O)N1CCN(c2ccc(NCc3ccc(F)cc3)cc2)CC1	0	0	?	39.8µM	0	0
CN(Cc1cc(=O)n2ccsc2n1)Cc1nc2ccccc2c(=O)[nH]1	0	0	0	4.5µM	0	0
O=C1/C(=C\c2cccnc2)Sc2ccccc21	0	0	?	0	0	24µM
COc1cc(NC(=S)N2CCN(C(=O)c3ccco3)CC2)c(OC)cc1Cl	0	0	?	56µM	0	?
Cc1ccc(NC(=S)NNC(=S)NC2CCCCC2)cc1	0	0	?	40µM	0	0
SMILES	rTrxR1 inhibitor	IDH1 R132H inh	VDR inhibitor	Sfp inh	TrxR1 substrate	PLK1 PBD block
CC[C@H](NC(=O)[C@H](CCCN=C(N)N)NC(=O)[C@H](Cc1c[nH]c2ccccc12)NC(=O)[C@@H](N)CS)C(=O)N[C@@H](CCCN=C(N)N)C(=O)N[C@@H](Cc1ccc(O)cc1)C(N)=O	-	-	39.8µM	0	-	-
Cc1cccc(NCc2ccc(O)c3ncccc23)c1	0.79µM	0	0	0	0	3.4µM
CCOCCCNC(=O)c1ccc(NC(=O)N2CCCCc3ccccc32)cc1	0	0	0	-	0	-
O=C(O)c1cccc2cccc(-c3c4ccc(=O)c(O)c-4oc4c(O)c(O)ccc34)c12	0[11.4 µM]	0	?	-	0	4.7µM
Cc1cccc(C(=O)NC(=S)Nc2ccc(S(=O)(=O)N3CCCCC3)cc2)c1	0	0	0	0	0	?
Cc1oc2c(cc(NS(=O)(=O)c3ccc(Br)cc3)c3ccccc32)c1C(=O)OCc1ccccc1	0	0	0	-	0	-
O=C1CCCC2=C1C(c1ccc(O)c(O)c1)Nc1ccc3ccccc3c12 (stereo not drawn)	?	0	0	-	0	0
Cc1cccc(S(=O)(=O)NC(=O)C2(C)CCN2C(=O)c2ccccc2CCc2ccccc2)c1 (stereo not drawn)	-	-	-	-	-	0
COc1ccc(C(C#N)N2N=C(C)CC2(C)C)cc1OC (stereo not drawn)	40µM	0	0	0	0	?
CC12CCC(C/C1=N\N=C1\NC(=O)/C(=C\c3ccc(Cl)cc3)S1)C2(C)C (stereo not drawn)	0	0	?	0	0	23.8µM
CCNC(=S)N(Cc1cc2cc(C)c(C)cc2[nH]c1=O)C1CCCC1	0	0	0	0	0	0
Cc1c(NC(=O)c2cccc(NC(=O)COc3cccc(Br)c3)c2)c(=O)n(-c2ccccc2)n1C	0	0	0	-	0	0
O=C(O)CN1C(=O)/C(=C\c2cc(Br)ccc2OCc2ccc([N+](=O)[O-])cc2)SC1=S	0	0	35µM	?	0	21µM
Cn1c(=O)c2c(nc(NNC(=O)C(F)(F)F)n2C)n(C)c1=O	0	0	0	0.89µM	0	0
CN1C(=O)N(C)c2ccc(C=O)c3cccc1c23	0	0	0	0	0	0
CSc1ccc(CN2CCCN(C)CC2)cc1	0	0	0	0	0	0
COc1ccc(CCN2C(=O)CC(NC34CC5CC(CC(C5)C3)C4)C2=O)cc1OC (stereo not drawn)	0	0	0	0	0	0
CC(=O)Nc1ccc(S(=O)(=O)NCCSCc2c(Cl)cccc2Cl)cc1	0	0	0	0	0	0
COCc1cccc(C2=CC(=O)C[C@H](c3ccc(F)cc3)C2)c1	0	0	?	-	0	29.9µM
NC1(C(=O)O)CCC1	-	-	0	?	-	-
Clc1ccc2c(SCC3CO3)c3ccccc3nc2c1 (stereo not drawn)	0[11.4 µM]	0	39.8µM	-	0[11.4 µM]	0
CN(Cc1cn(Cc2cccc(C(F)(F)F)c2)nn1)C1CN(Cc2cn(Cc3cccc(C(F)(F)F)c3)nn2)S(=O)(=O)C1 (stereo not drawn)	-	-	-	-	-	0
COCc1cc(CN2CCN(CCc3ccccc3)C(CCO)C2)ccc1OC (stereo not drawn)	0	0	0	0	0	0
CC(=O)OCCNc1cc(Sc2nc3ccccc3[nH]2)c2nonc2c1[N+](=O)[O-]	0[11.4 µM]	0	14.1µM	1.58µM	0	2.67µM
COCCCC/C(=N\OCCN)c1ccc(C(F)(F)F)cc1	0	0	0	56µM!	0	0
CC1(C(=O)Nc2cccc3c2CCCC3)CCN1C(=O)CCC1CCCC1 (stereo not drawn)	-	-	-	-	-	0
